Results taken from PubChem BioAssay AID434947 (Broad Institute, 2010).
In all, about 2,200 compounds went through this assay and about 15 (0.7%) were called active.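 Rule for the calls: active = fitted half-maximal concentration for loss of luminescence signal no more than a set limit of log units above the top tested concentration; inconclusive = flat fit with 30 to 70% signal loss, or invalid fit; inactive = half-maximal concentration above that set limit.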 The list comes from a sample in which actives are over-represented; it also holds similar structures and randomly drawn compounds.

Test: ADP-Glo luciferase signal interference – biochemical, luminescence, cell-free, homogeneous, artefact control for GSK3beta inhibitor project, dose response (AID 434947);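 note: kinase-free counter screen of ADP-Glo detection reagents for GSK3beta hits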
Conditions: Cell-free ADP-Glo reagents, 5 uM ADP

Row | SMILES | EC50
1 | Cn1c(=O)c2[nH]c(CCCC(=O)O)nc2n(Cc2ccccc2)c1=S | > 30 µM (inactive)
2 | Clc1ccc(-c2nnc(-c3ccccc3)c(N3CCSCC3)n2)cc1 | > 30 µM (inactive)
3 | O=C(/C=C/c1ccc2ccccc2c1)c1ccoc1 | > 30 µM (inactive)
4 | CCCN(CCC)CCCNc1ccc2nnc(-c3ccc(F)cc3)n2n1 | > 30 µM (inactive)
5 | Cc1ccc(S(=O)(=O)NCC2COc3ccccc3O2)cc1 (stereo not given) | > 30 µM (inactive)
6 | COC(CNC(=O)CCc1c(C)nc2c(c(C)nn2-c2ccc(C)cc2)c1C)OC | > 30 µM (inactive)
7 | Nc1nc(NCCCN2CCOCC2)nc(Nc2ccc(Cl)cc2)c1[N+](=O)[O-] | > 30 µM (inactive)
8 | COc1ccc(C(=O)O/N=C(\N)c2ccccn2)cc1 | 15.5 µM (active)
9 | CSc1nc(C)cc(-n2ccc(=O)[nH]c2=O)n1 | > 30 µM (inactive)
10 | CCOC(=O)c1nnn(-c2nonc2N)c1CN(CC)CC | > 30 µM (inactive)
11 | COc1cccc(C(=O)Nc2nc3ccccc3s2)c1 | > 30 µM (inactive)
12 | Cc1cc(C)c(C)c(S(=O)(=O)Nc2ccccc2C(=O)NCCCn2ccnc2)c1C | > 30 µM (inactive)
13 | CC1=NN(C(=O)CCc2ccc3c(c2)OCO3)C(O)(C(F)(F)F)C1 (stereo not given) | > 30 µM (inactive)
14 | Cc1ccc(C(=O)O/N=C(\N)c2ccccn2)c(C)c1 | 17.6 µM (active)
15 | O=C(O)COc1ccc(C(=O)c2ccccc2)cc1 | > 30 µM (inactive)
16 | CC1(C)CC(=O)C=C(Nc2ccc3c(c2)OCCO3)C1 | > 30 µM (inactive)
17 | COc1cc(SC)ccc1C(=O)OCC(=O)NCCNC(=O)COC(=O)c1ccc(SC)cc1OC | > 30 µM (inactive)
18 | COc1ccc(-c2nn(-c3ccccc3)cc2C(=O)O)cc1 | > 30 µM (inactive)
19 | COc1ccc(C(=O)OCCc2ccc(O)cc2)cc1 | > 30 µM (inactive)
20 | CCOc1cc(C2c3c(n[nH]c3C)C(=O)N2c2ccc(Br)cc2)ccc1O (stereo not given) | > 30 µM (inactive)
